# Experimental data from PubChem BioAssay AID1159580 (chemical genetic matrix, 2015).
# Values joined by “and” are separate entries in the source; they are usually repeats but may differ in a detail not shown here. Equal values may be shown once. The campaign covered roughly 5,500 compounds. About 2,000 (36%) were called active. Inconclusive results (about 18%) are left out. Rule as the data show it: active = normalized growth mostly below about 0.91 (no sharp cut-off); inconclusive = no clear call, values can overlap the other calls; inactive = mostly above about 0.92. Some of the results follow.
# Test: chemical genetic growth profiling, strain panel (AID 1159580);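 also: tested at 20 µM; growth read once vehicle control cultures reached saturation at 30 °C; 1 = growth at the plate median or of vehicle wells; lower values mean less growth of the strain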
# Conditions: S. cerevisiae deletion strains, growth OD
compound,measurement,setting,value
COc1cc(O)c2c(=O)cc(C)oc2c1CC=C(C)C,normalized growth,"locus YAL013W, strain DEP1, stronger effect = lower value",0.864 (active)
same,normalized growth,"locus YAL021C, strain ccr4, stronger effect = lower value",0.99 (inactive)
same,normalized growth,"locus YAL026C, strain drs2, stronger effect = lower value",0.996 (inactive)
same,normalized growth,"locus YAL030W, strain snc1, stronger effect = lower value",0.967 (inactive)
same,normalized growth,"locus YBL061C, strain skt5, stronger effect = lower value",0.96 (inactive)
same,normalized growth,"locus YBR009C, strain hhf1, stronger effect = lower value",0.917 (inactive)
same,normalized growth,"locus YBR021W, strain FUR4, stronger effect = lower value",0.9 (inactive)
same,normalized growth,"locus YBR023C, strain chs3, stronger effect = lower value",0.941 (inactive)
same,normalized growth,"locus YBR171W, strain sec66, stronger effect = lower value",0.968 (inactive)
same,normalized growth,"locus YBR229C, strain ROT2, stronger effect = lower value",0.93 (inactive)
same,normalized growth,"locus YBR231C, strain swc5, stronger effect = lower value",0.98 (inactive)
same,normalized growth,"locus YBR279W, strain paf1, stronger effect = lower value",0.991 (inactive)
same,normalized growth,"locus YCL011C, strain gbp2, stronger effect = lower value",0.962 (inactive)
same,normalized growth,"locus YCL016C, strain dcc1, stronger effect = lower value",0.953 (inactive)
same,normalized growth,"locus YCL029C, strain bik1, stronger effect = lower value",0.872 (active)
same,normalized growth,"locus YCL069W, strain vba3, stronger effect = lower value",0.997 (inactive)
same,normalized growth,"locus YCR088W, strain abp1, stronger effect = lower value",0.982 (inactive)
same,normalized growth,"locus YDL005C, strain med2, stronger effect = lower value",1.03 (inactive)
same,normalized growth,"locus YDL035C, strain GPR1, stronger effect = lower value",0.805 (active)
same,normalized growth,"locus YDL040C, strain nat1, stronger effect = lower value",0.986 (inactive)
same,normalized growth,"locus YDL074C, strain BRE1, stronger effect = lower value",0.748 (active)
same,normalized growth,"locus YDL101C, strain DUN1, stronger effect = lower value",0.954 (inactive)
same,normalized growth,"locus YDL185W, strain tfp1, stronger effect = lower value",0.929 (inactive)
same,normalized growth,"locus YDL192W, strain arf1, stronger effect = lower value",0.814 (active)
same,normalized growth,"locus YDR001C, strain nth1, stronger effect = lower value",0.979 (inactive)
same,normalized growth,"locus YDR069C, strain doa4, stronger effect = lower value",0.97 (inactive)
same,normalized growth,"locus YDR101C, strain arx1, stronger effect = lower value",0.89 (active)
same,normalized growth,"locus YDR137W, strain rgp1, stronger effect = lower value",0.817 (active)
same,normalized growth,"locus YDR150W, strain NUM1, stronger effect = lower value",0.946 (inactive)
same,normalized growth,"locus YDR159W, strain sac3, stronger effect = lower value",0.959 (inactive)
same,normalized growth,"locus YDR162C, strain NBP2, stronger effect = lower value",0.696 (active)
same,normalized growth,"locus YDR195W, strain ref2",1.17 [resistant] (active)
same,normalized growth,"locus YDR297W, strain sur2, stronger effect = lower value",0.967 (inactive)
same,normalized growth,"locus YDR318W, strain mcm21, stronger effect = lower value",0.806 (active)
same,normalized growth,"locus YDR334W, strain swr1, stronger effect = lower value",0.984 (inactive)
same,normalized growth,"locus YDR335W, strain msn5, stronger effect = lower value",0.986 (inactive)
same,normalized growth,"locus YDR388W, stronger effect = lower value",0.943 (inactive)
same,normalized growth,"locus YDR392W, strain spt3, stronger effect = lower value",0.496 (active)
same,normalized growth,"locus YDR502C, strain sam2, stronger effect = lower value",0.909 (active)
same,normalized growth,"locus YEL003W, strain gim4, stronger effect = lower value",0.957 (inactive)
same,normalized growth,"locus YEL037C, strain rad23, stronger effect = lower value",0.984 (inactive)
same,normalized growth,"locus YEL061C, strain CIN8 (second series), stronger effect = lower value",0.993 (inactive)
same,normalized growth,"locus YEL061C, strain CIN8, stronger effect = lower value",0.941 (inactive)
same,normalized growth,"locus YER015W, strain faa2, stronger effect = lower value",0.977 (inactive)
same,normalized growth,"locus YER016W, strain bim1, stronger effect = lower value",0.965 (inactive)
same,normalized growth,"locus YER110C, stronger effect = lower value",0.947 (inactive)
same,normalized growth,"locus YER111C, strain swi4, stronger effect = lower value",1.01 (inactive)
same,normalized growth,"locus YER155C, strain BEM2 (second series), stronger effect = lower value",0.903 (inactive)
same,normalized growth,"locus YER155C, strain BEM2, stronger effect = lower value",0.928 (inactive)
same,normalized growth,"locus YER167W, strain BCK2, stronger effect = lower value",0.893 (active)
same,normalized growth,"locus YFR010W, strain ubp6, stronger effect = lower value",1 (inactive)
same,normalized growth,"locus YGL078C, strain dbp3, stronger effect = lower value",0.971 (inactive)
same,normalized growth,"locus YGL086W, strain mad1, stronger effect = lower value",0.876 (active)
same,normalized growth,"locus YGL167C, strain pmr1, stronger effect = lower value",0.952 (inactive)
same,normalized growth,"locus YGL173C, strain kem1, stronger effect = lower value",0.982 (inactive)
same,normalized growth,"locus YGL227W, strain vid30, stronger effect = lower value",1 (inactive)
same,normalized growth,"locus YGL240W, strain doc1, stronger effect = lower value",0.987 (inactive)
same,normalized growth,"locus YGL248W, strain PDE1, stronger effect = lower value",0.898 (inactive)
same,normalized growth,"locus YGL253W, strain hxk2, stronger effect = lower value",0.99 (inactive)
same,normalized growth,"locus YGR078C, strain PAC10, stronger effect = lower value",0.874 (inactive)
same,normalized growth,"locus YGR135W, strain pre9, stronger effect = lower value",1 (inactive)
same,normalized growth,"locus YGR252W, strain gcn5, stronger effect = lower value",0.839 (inactive)
same,normalized growth,"locus YHR013C, strain ard1, stronger effect = lower value",1.21 [resistant] (active)
same,normalized growth,"locus YHR027C, strain rpn1, stronger effect = lower value",0.985 (inactive)
same,normalized growth,"locus YHR030C, strain SLT2, stronger effect = lower value",0.95 (inactive)
same,normalized growth,"locus YHR079C, strain IRE1 (second series), stronger effect = lower value",0.949 (inactive)
same,normalized growth,"locus YHR079C, strain IRE1, stronger effect = lower value",0.953 (inactive)
same,normalized growth,"locus YHR094C, strain hxt1, stronger effect = lower value",0.941 (inactive)
same,normalized growth,"locus YHR129C, strain ARP1, stronger effect = lower value",0.919 (active)
same,normalized growth,"locus YHR142W, strain chs7, stronger effect = lower value",0.884 (inactive)
same,normalized growth,"locus YHR200W, strain rpn10, stronger effect = lower value",0.952 (inactive)
same,normalized growth,"locus YIL066C, strain RNR3, stronger effect = lower value",0.781 (active)
same,normalized growth,"locus YIL073C, strain SPO22, stronger effect = lower value",0.849 (inactive)
same,normalized growth,"locus YIL125W, strain kgd1, stronger effect = lower value",0.93 (active)
same,normalized growth,"locus YIR030C, strain dcg1, stronger effect = lower value",0.92 (active)
same,normalized growth,"locus YJL092W, strain hpr5, stronger effect = lower value",0.985 (inactive)
same,normalized growth,"locus YJL095W, strain BCK1 (second series), stronger effect = lower value",0.905 (active)
same,normalized growth,"locus YJL095W, strain BCK1, stronger effect = lower value",0.78 (active) and 0.962 (inactive)
same,normalized growth,"locus YJL115W, strain asf1, stronger effect = lower value",1.02 (inactive)
same,normalized growth,"locus YJL129C, strain trk1, stronger effect = lower value",0.867 (active)
same,normalized growth,"locus YJL134W, strain LCB3, stronger effect = lower value",0.946 (inactive)
same,normalized growth,"locus YJL154C, strain vps35, stronger effect = lower value",1 (inactive)
same,normalized growth,"locus YJL164C, strain tpk1, stronger effect = lower value",0.941 (inactive)
same,normalized growth,"locus YJL166W, strain qcr8, stronger effect = lower value",0.967 (inactive)
same,normalized growth,"locus YJL168C, strain set2, stronger effect = lower value",0.965 (inactive)
